Bioassay records from PubChem BioAssay.
HCV inhibitor: inhibitors of hepatitis C virus infection. Huh7.5.1 HCVcc-Cre infection, luciferase reporter, 44 h. Potency, µM (doses to about 41.8 µM), for inactives: at the highest dose activity change, negative = inhibition, actives largely listed as inhibitors. actives 3.4% (n = 340,000); note: potency is the fitted concentration of half-maximal effect
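Infectious HCVcc-Cre (~0.5 moi) was added to cells just after compound, with cells seeded 4 h earlier at 1,000 per well. Luciferase activity after 44 h culture reported infection; substrate was incubated 15 min at room temperature before reading.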
Vaccinia Venus: vaccinia inhibition (Venus reporter) | Vaccinia virus Venus reporter expression, fluorescence | AID 720580 | actives 0.46% (n = 330,000) | Potency, µM (titrated, usually from 36.5 µM), inactives show at the highest dose activity change, negative = inhibition, actives largely listed as inhibitors; calls by dose curve; tested in A549 cells; note: potency is the fitted concentration of half-maximal effect; nearly all actives have a fitted effect of over 30% in size
HCMV antiviral: inhibitors of human cytomegalovirus. HFF cells, HCMV-luciferase reporter, 72 h; hits give low values. activity change, negative = inhibition, % at 57.5 µM. actives 4.5% (n = 410,000); in the data active = activity change below about -60%; inconclusive = no clear call, values can overlap the other calls; inactive = above about -39%
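After 16 h attachment at 37C, HFF cells received test compound and HCMV-luciferase (1 PFU/cell); reporter luminescence read 72 h later, data normalized against buffer-only and known inhibitor Salinomycin.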
Sm TGR inh: S. mansoni TGR enzyme inhibition; actives 3% (n = 360,000); Potency, µM (series often up to 114 µM), inactives show top-dose activity change, negative = inhibition, usual class: inhibitors; Q962Y6; purified TGR, DTNB reduction, TNB absorbance 405 nm; note: potency is the fitted concentration of half-maximal effect; nearly all actives have a fitted effect of over 60% in size
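Kinetic colorimetric format: TGR-catalysed, NADPH-driven DTNB reduction monitored via TNB absorbance. Enzyme dispensed at 20 nM; compound exposure 15 min at room temperature before reaction start.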
Vaccinia mCherry: inhibitors of vaccinia virus infection (mCherry reporter signal) | Vaccinia virus mCherry reporter infection, fluorescence | Potency, µM (highest dose often 36.5 µM), for the others: at the highest dose activity change, negative = inhibition, actives largely listed as inhibitors | actives 0.63% (n = 310,000); calls by dose curve; tested in A549 cells; note: potency is the fitted concentration of half-maximal effect; nearly all actives have a fitted effect of over 35% in size
FMDV inh: blocks foot and mouth disease virus; FMDV antiviral cell-based qHTS; Potency, µM (titrated, usually from 57.9 µM), for the others: top-dose activity change, negative = inhibition, most hits filed as inhibitors; actives 1.2% (n = 410,000); calls by dose curve; tested in HEK293T cells; note: read-out not given here; potency is the fitted concentration of half-maximal effect; nearly all actives have a fitted effect of over 45% in size
* hit, by the source's call; i = inactive; ? = inconclusive; / = no result shown. Most compounds without a hit are left out; they make up all but 9.3% or so of the library. Unless noted, calls come from the whole dose curve; as a rule, active = well fitted curve in the direction sought with a large enough effect; inconclusive = small, poorly fitted or top-dose-only effect, or another doubt; inactive = no such curve, though single readings can be large; an effect the other way counts as inactive or inconclusive. % is set by controls: 0 for no effect and ±100 for the full control effect.

SMILES	HCV inhibitor	Vaccinia Venus	HCMV antiviral	Sm TGR inh	Vaccinia mCherry	FMDV inh
O=C1Nc2ccccc2Oc2cc(Oc3ccc(Cl)cc3)ccc21	/	-1.4%	5.7	4.8%	-12.9%	-5.6%
CSc1ccccc1C(=O)NCCSc1ccccc1	-0.6%	/	29.0	21.8%	/	42.6%
Cc1onc(-c2c(F)cccc2Cl)c1C(=O)NCc1ccc(F)cc1	14.2%	/	1.1	13.3%	/	70.4%
COc1ccc(C2C=C(c3ccccc3)Nc3nc(CCCO)nn32)cc1 (stereo not given)	2.9%	/	11.3	25.1µM*	/	4.2%
Cc1cccc(C(=O)Nc2nc(-c3nnn(-c4cc(F)ccc4F)c3C)ns2)c1	/	-26.1%	-26.1	2.2%	-18.7%	-15.5%
Cn1nnnc1SCCNCC#Cc1ccccc1	-61.0%	/	10.1	-23.2%	/	16.9%
O=C(Cn1[nH]c(=O)c2ccccc2c1=O)NCCN1C(=O)S/C(=C\c2ccccc2)C1=O	11.2µM*	/	-0.2	/	/	-18.4%
Nc1nc(Cl)c2ncn(C3OC(CO)C(O)C3O)c2n1 (stereo not given)	5.2%	?	0.6	6.4%	?	4.6%
CCNS(=O)(=O)c1ccc(OC)c(C)c1	8.9%	-10.7%	35.7	3.8%	-6.2%	/
C/C(=N\NC(=O)c1ccccc1Cl)c1ccccn1	?	?	-96.7*	8.0%	?	29.9%
CCOc1ccc(NC(=O)CSc2nccn2Cc2ccco2)cc1	-11.6%	-0.8%	53.0	-6.0%	-5.8%	22.4%
O=C1CC(N2CCN(Cc3ccccc3)CC2)C(=O)N1c1ccc2c(c1)OCCO2 (stereo not given)	-8.2%	-10.5%	25.9	56.2µM*	i	-15.5%
CCOc1cc(/C=N/NC(=O)CN2CCOCC2)ccc1OCc1ccccc1	?	-16.8%	-28.8	-7.3%	-3.7%	-27.0%
CCCC(NC(=S)NCC1CCCO1)C12CC3CC(CC(C3)C1)C2 (stereo not given)	11.2µM*	-26.3%	-92.5*	-11.3%	i	-8.9%
CCCCOC(=O)COc1ccc(Cl)cc1Cl	2.0%	-11.5%	17.9	0.0%	i	-21.1%
CCOC(=O)C(Cc1c(F)cccc1Cl)c1ccno1 (stereo not given)	2.1%	2.9%	-26.3	5.0%	-12.9%	-16.0%
CS(=O)(=O)N(CC(=O)NCc1ccco1)c1ccccc1Cl	4.6%	/	16.9	39.8µM*	/	-11.3%
CNc1oc(C)nc1S(=O)(=O)c1ccccc1	6.7%	-15.7%	4.8	1.58µM*	i	-3.8%
O=C(O)C1=C[C@@H](c2csc3ccccc23)C[C@@H](OCCCCO)O1	21.9%	-0.1%	8.2	-1.1%	i	12.6%
CCCC(=O)NC(c1ccc(Cl)cc1Cl)c1ccc2cccnc2c1O (stereo not given)	?	?	-105.0*	3.4%	?	-11.6%
COC(=O)CCCOc1ccc(Cl)cc1Cl	/	-18.5%	/	/	-15.4%	46.0%
CCC(C)c1ccccc1NC(=O)C(C)NCCN(C)C (stereo not given)	10.7%	/	-36.9	39.8µM*	/	-19.7%
COc1ccc(OC)c(/C=C2/Sc3ccccc3C2=O)c1	-4.4%	3.7%	-23.2	0.0%	-5.7%	60.5%
CC(=O)Nc1ccc(CN(C)CC2CCCN(CCc3cccc(C(F)(F)F)c3)C2)cc1 (stereo not given)	1.41µM*	-23.8%	-30.1	1.6%	-27.1%	-29.1%
Clc1ccc2c(c1)C(c1ccccc1Cl)=NCc1nnc(Br)n1-2	0.4%	?	-33.9	2.0%	12.6µM*	-19.0%
SMILES	HCV inhibitor	Vaccinia Venus	HCMV antiviral	Sm TGR inh	Vaccinia mCherry	FMDV inh
Cc1nc(N2CCC(C)CC2)c2c(C)c(C(=O)Nc3cccc(C(F)(F)F)c3)sc2n1	?	-23.1%	10.7	12.6%	i	?
CCCCN1C(=O)/C(=C/C=C2/CC(C)(C)CN2C)SC1=S	7.0%	13.8%	40.0	-32.5%	i	16.3%
CCOC(=O)c1c(/N=C/N(C)C)sc(/C=N/Nc2ccccc2)c1-c1ccccc1Cl	6.31µM*	-21.4%	-16.7	-10.4%	-18.6%	-4.6%
CCOC(=O)c1c(C)oc2c1cc(O)c1ccccc12	31.6µM*	-1.4%	179.2	-20.3%	-10.3%	42.7%
CC(=O)Nc1ccc(S(=O)(=O)N(C)CC(=O)OCC(=O)NNC(=O)c2ccccc2F)cc1	12.5%	-5.3%	10.6	1.7%	-14.8%	4.47µM*
O=C(CN1C(=O)COc2ccc(S(=O)(=O)N3CCCCCC3)cc21)Nc1cccc(Cl)c1	/	-14.4%	-72.0*	-0.3%	-15.5%	-1.3%
CCCCOCC1CN(CCCC)S(=O)(=O)c2c(Oc3ccc(OC)cc3)cccc2O1 (stereo not given)	/	/	-4.6	/	/	/
CN1CCN(S(=O)(=O)c2ccc(NC(=S)NC(=O)c3ccccc3)cc2)CC1	1.5%	-8.6%	21.0	?	/	22.5%
CCOC(=O)c1ccc(NC(=O)CN(c2ccc(C)cc2)S(=O)(=O)c2ccc(OC)cc2)cc1	/	-4.7%	7.5	9.1%	-6.6%	-10.5%
CCN(CC)c1ccc(C2Nc3cccc4cccc(c34)N2)c(O)c1	11.2µM*	/	46.3	22.4µM*	/	33.1%
Cc1cccc(OCCn2c(-c3ccco3)nc3ccccc32)c1	?	/	16.1	?	/	29.7%
Cc1ccc(-n2ncc3c(Nc4ccc5c(c4)OCCO5)ncnc32)cc1Cl	/	-28.3%	-23.7	-1.7%	-19.5%	-23.1%
CCCNC(=O)C1(C)CCCN(Cc2ccc(-c3ccccc3)cc2)C1 (stereo not given)	/	-10.1%	64.3	/	33.2%	-19.2%
COc1ccc(Nc2cc(C(=O)NCc3cccs3)c3ccccc3n2)cc1	/	-2.2%	13.0	1.1%	-7.5%	6.8%
CN(C)S(=O)(=O)c1cccc(N=c2scc(-c3ccc4c(c3)NC(=O)CO4)n2CC2CCCO2)c1 (stereo not given)	?	-20.4%	?	-7.4%	/	28.2µM*
CCCOC(=O)c1ccc(NC(=O)c2ccccc2OC)cc1	-18.6%	8.1%	-26.3	6.4%	i	10.1%
CNS(=O)(=O)/C=C/c1ccccc1	23.6%	-8.4%	-72.0*	-2.6%	-12.5%	13.5%
CCOC(=O)C(=Nc1ccccc1)NO	21.5%	-12.0%	14.7	-9.5%	-11.0%	-28.1%
C=CCN1C(=O)C(CC(=O)Nc2ccc(OCCC)cc2)N(CCCN2CCN(Cc3ccccc3)CC2)C1=S (stereo not given)	10µM*	11.2µM*	0.6	0.8%	?	?
Cc1ccc(C(=O)N/C(=C/c2ccco2)C(=O)NCc2ccco2)cc1	6.7%	-8.0%	22.7	39.8µM*	-11.6%	12.4%
COCCCNC(=O)c1cccn2c(=O)c3cc4ccccc4cc3nc12	-26.1%	/	-81.2*	0.2%	/	-1.0%
CCCCc1c(-c2cccc(OC)c2)ncn1CCc1ccccc1OC	/	?	?	/	-9.3%	25.1µM*
